Source: PubChem BioAssay
For some assays here: Potency and affinity values are given separately. The source made the active and inactive calls. Unless noted, no rule for the calls is given here.

Assays:
[1] = antimalarial activity against Dd2 strain (AID 2302;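 active = growth inhibition above 50% at the single 2 µM test dose, taken to imply half-maximal potency below 2 µM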;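 also: 0% = DMSO untreated growth and 100% = chloroquine plus artemisinin killed control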); settings: P. falciparum Dd2 in RBCs, LDH growth readout, 72 h; at 2 µM; hits give high values
[2] = HepG2 cytotoxicity, primary screen, cytotoxicity control for P. falciparum antimalarial project, cell-based, ATP luminescence (AID 2303;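 active = inhibition above 50%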;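 also: 0% = DMSO wells and 100% = digitonin-killed cells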); settings: HepG2 viability, 24-48 h, at 10 µM, hits give high values
[3] = biological target: L-lactate dehydrogenase (Plasmodium falciparum (isolate CDC / Honduras)) (UniProt Q27743); assay: PfLDH activity inhibition – cell lysate, 3D7 strain, counter-screen for P. falciparum growth inhibition project (AID 2304);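 also: 0% = vehicle and 100% = reference inhibitor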; settings: P. falciparum 3D7 crude extract, LDH APAD/NBT absorbance; at 2 µM; hits give high values
Sequence of L-lactate dehydrogenase (Plasmodium falciparum (isolate CDC / Honduras)) (Q27743 whole entry, looked up): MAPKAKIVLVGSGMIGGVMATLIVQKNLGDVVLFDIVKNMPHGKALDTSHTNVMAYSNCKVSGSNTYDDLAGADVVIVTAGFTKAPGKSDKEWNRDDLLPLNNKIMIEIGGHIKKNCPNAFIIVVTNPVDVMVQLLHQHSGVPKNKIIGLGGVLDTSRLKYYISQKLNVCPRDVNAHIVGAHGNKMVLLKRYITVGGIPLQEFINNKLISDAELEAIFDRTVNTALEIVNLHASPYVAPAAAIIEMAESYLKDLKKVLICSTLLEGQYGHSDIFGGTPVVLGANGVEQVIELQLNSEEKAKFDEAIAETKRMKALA

[4] = inhibition of 3D7 malaria parasite growth – strain 3D7 (AID 2306);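 also: 0% = DMSO wells and 100% = chloroquine plus artemisinin control wells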; settings: P. falciparum 3D7 erythrocytic growth, LDH absorbance, 72 h; at 2 µM; hits give high values
[5] = biological target: Calcium-dependent protein kinase 1 (Plasmodium falciparum (isolate 3D7)) (UniProt P62344); assay: PfCDPK1 kinase inhibitors, biochemical, TCAMS library (AID 1159585; cut-off not given, nearly all actives have IC50 up to about 0.98 µM;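 also: inhibitors leave more ATP so luminescence rises with inhibition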); settings: recombinant PfCDPK1, Kinase-Glo ATP depletion luminescence
Sequence of Calcium-dependent protein kinase 1 (Plasmodium falciparum (isolate 3D7)) (P62344 whole entry, looked up): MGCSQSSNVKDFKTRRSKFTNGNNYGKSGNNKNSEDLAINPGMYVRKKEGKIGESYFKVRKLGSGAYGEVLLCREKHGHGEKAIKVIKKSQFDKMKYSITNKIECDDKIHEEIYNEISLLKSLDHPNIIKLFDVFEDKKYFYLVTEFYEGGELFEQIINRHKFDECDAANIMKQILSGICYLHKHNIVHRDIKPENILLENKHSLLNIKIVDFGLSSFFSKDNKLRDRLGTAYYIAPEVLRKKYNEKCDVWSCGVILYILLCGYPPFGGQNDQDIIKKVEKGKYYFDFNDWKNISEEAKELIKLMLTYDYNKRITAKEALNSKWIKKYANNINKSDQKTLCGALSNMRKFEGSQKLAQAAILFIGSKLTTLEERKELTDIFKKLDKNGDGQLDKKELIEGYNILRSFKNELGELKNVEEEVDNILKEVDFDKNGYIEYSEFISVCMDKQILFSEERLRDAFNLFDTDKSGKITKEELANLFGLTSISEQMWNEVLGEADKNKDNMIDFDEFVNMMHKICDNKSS

[6] = biological target: Plasmodium falciparum protein kinase 6 (PK6, PF3D7_1337100) (UniProt Q8IDW1); assay: PfPK6 kinase inhibitors, biochemical, TCAMS library (AID 1159586); settings: recombinant PfPK6, Kinase-Glo ATP depletion luminescence
Sequence of Plasmodium falciparum protein kinase 6 (PK6, PF3D7_1337100) (Q8IDW1 1-305): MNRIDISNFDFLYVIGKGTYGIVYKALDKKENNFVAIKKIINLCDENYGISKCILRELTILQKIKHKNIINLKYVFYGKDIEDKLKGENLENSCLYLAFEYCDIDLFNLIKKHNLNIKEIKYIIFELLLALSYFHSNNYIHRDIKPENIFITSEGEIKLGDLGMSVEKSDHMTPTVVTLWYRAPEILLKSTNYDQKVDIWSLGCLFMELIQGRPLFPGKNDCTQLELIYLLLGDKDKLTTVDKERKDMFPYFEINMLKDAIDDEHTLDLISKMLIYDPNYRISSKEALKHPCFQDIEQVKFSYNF

[7] = biological target: Protein kinase 7 (PK7), Plasmodium falciparum 3D7 (PF3D7_0213400) (UniProt Q7YTF7); assay: inhibition of Plasmodium PK7 catalytic activity – biochemical, TCAMS antimalarial set, Kinase-Glo luminescence (AID 1159587); settings: recombinant PfPK7, Kinase-Glo ATP depletion luminescence
Sequence of Protein kinase 7 (PK7), Plasmodium falciparum 3D7 (PF3D7_0213400) (Q7YTF7 1-343): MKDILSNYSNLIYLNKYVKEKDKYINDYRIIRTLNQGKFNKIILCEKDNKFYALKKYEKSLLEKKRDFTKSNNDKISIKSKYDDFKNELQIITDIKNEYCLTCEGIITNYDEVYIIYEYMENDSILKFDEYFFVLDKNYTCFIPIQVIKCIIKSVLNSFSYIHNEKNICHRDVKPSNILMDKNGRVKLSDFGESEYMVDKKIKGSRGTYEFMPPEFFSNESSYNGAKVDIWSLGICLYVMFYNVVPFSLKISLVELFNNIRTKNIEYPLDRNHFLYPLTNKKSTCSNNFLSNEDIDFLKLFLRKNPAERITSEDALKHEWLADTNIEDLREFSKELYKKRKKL

[8] = biological target: Calcium-dependent protein kinase 4 (Plasmodium falciparum (isolate 3D7)) (UniProt Q8IBS5); assay: PfCDPK4 kinase inhibitors, biochemical, TCAMS library (AID 1159588; cut-off not given, nearly all actives have IC50 up to about 0.91 µM); settings: recombinant PfCDPK4, Kinase-Glo ATP depletion luminescence
Sequence of Calcium-dependent protein kinase 4 (Plasmodium falciparum (isolate 3D7)) (Q8IBS5 whole entry, looked up): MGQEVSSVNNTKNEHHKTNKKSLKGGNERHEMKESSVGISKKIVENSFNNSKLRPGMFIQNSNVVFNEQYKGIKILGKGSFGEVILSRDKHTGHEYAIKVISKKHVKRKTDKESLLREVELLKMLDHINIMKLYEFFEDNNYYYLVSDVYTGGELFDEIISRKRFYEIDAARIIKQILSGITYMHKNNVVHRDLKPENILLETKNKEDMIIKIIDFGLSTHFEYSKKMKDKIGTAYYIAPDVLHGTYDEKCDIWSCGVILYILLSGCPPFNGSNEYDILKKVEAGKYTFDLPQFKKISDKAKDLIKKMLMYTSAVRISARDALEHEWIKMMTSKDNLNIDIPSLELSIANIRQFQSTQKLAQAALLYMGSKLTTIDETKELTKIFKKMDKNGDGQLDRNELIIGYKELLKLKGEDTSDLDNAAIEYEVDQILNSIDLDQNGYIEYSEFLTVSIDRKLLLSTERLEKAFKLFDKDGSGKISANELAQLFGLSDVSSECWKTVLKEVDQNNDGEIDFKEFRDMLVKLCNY

CN(CCCc1c[nH]c2ccccc12)CC1CCN(C(=O)/C=C/c2ccc(Cl)c(Cl)c2)CC1
active: growth inhibition [4] 99%
inactive: growth inhibition [1] 25% | inhibition [2] 37% | inhibition [3] -1% | outcome [5] | outcome [6] | outcome [7] | outcome [8]

CC(Nc1ccnc2cc(Cl)ccc12)c1ccc(S(N)(=O)=O)cc1 (stereo not given)
active: growth inhibition [4] 96%
inactive: growth inhibition [1] 21% | inhibition [2] 5% | inhibition [3] 3% | outcome [5] | outcome [6] | outcome [7] | outcome [8]

O=C1CCCN1CCCNCc1ccc(-c2cccc(-c3nc4ccc(C(F)(F)F)cc4[nH]3)c2)cc1
inactive: inhibition [2] 14% | inhibition [3] 2% | outcome [5] | outcome [6] | outcome [7] | outcome [8]
active: growth inhibition [1] 98% | growth inhibition [4] 100%

Cc1[nH]c(C)c(-c2ccc(-c3ccc(F)cc3)cc2)c(=O)c1Br
active: growth inhibition [1] 52% | growth inhibition [4] 94%
inactive: inhibition [2] 12% | inhibition [3] 2% | outcome [5] | outcome [6] | outcome [7] | outcome [8]

CCn1cc(CN2C(=O)C(c3ccccc3)(c3ccccc3)N=C2N)cn1
active: growth inhibition [1] 60% | growth inhibition [4] 95%
inactive: inhibition [2] 7% | inhibition [3] -2% | outcome [5] | outcome [6] | outcome [7] | outcome [8]

NC(=NCCCCC1CCCCC1)c1cccc(C(N)=NCCCCC2CCCCC2)n1
active: inhibition [2] 99% | growth inhibition [4] 100%
inactive: growth inhibition [1] 19% | inhibition [3] 3% | outcome [5] | outcome [6] | outcome [7] | outcome [8]

Nc1c2c(nc3ccc(NC(=O)Cc4ccccc4)cc13)CCCC2
active: growth inhibition [4] 101%
inactive: growth inhibition [1] -2% | inhibition [2] 9% | inhibition [3] 6% | outcome [5] | outcome [6] | outcome [7] | outcome [8]

O=S(=O)(Nc1cccc(CCN2CCCCC2CCN2CCCC2)c1)c1ccc(-c2ccccc2)cc1 (stereo not given)
inactive: growth inhibition [1] 5% | inhibition [2] 31% | inhibition [3] 0% | outcome [5] | outcome [6] | outcome [7] | outcome [8]
active: growth inhibition [4] 99%

Fc1cccc(Nc2nc(NCc3ccc(OCc4ccccc4)cc3)nc(Nc3cccc(F)c3)n2)c1
inactive: growth inhibition [1] 14% | inhibition [2] 5% | inhibition [3] 1% | outcome [5] | outcome [6] | outcome [7] | outcome [8]
active: growth inhibition [4] 84%

CCC(C)NC(=O)Nc1ccc(-c2cccc(-c3nc4ccccc4[nH]3)c2)cc1 (stereo not given)
inactive: growth inhibition [1] 37% | inhibition [2] 41% | inhibition [3] 7% | outcome [5] | outcome [6] | outcome [7] | outcome [8]
active: growth inhibition [4] 94%

Cc1cccc2[nH]c(-c3cccc(-c4ccc(NC(=O)CS(C)(=O)=O)cc4)c3)nc12
inactive: growth inhibition [1] 8% | inhibition [2] 3% | inhibition [3] -8% | outcome [5] | outcome [6] | outcome [7] | outcome [8]
active: growth inhibition [4] 85%

CCn1ncc2c(N3CCCC3=O)cc(C(=O)N[C@@H](Cc3ccccc3)[C@H](O)CNC(C)(C)c3cccc(C(F)(F)F)c3)cc21
active: growth inhibition [1] 99% | growth inhibition [4] 98%
inactive: inhibition [2] 10% | inhibition [3] 3% | outcome [5] | outcome [6] | outcome [7] | outcome [8]

O=C(Nc1ccccc1)N(Cc1ccc(-c2cccc(CNC3CCCC3)c2)cc1)C1CCN(Cc2ccccc2)CC1
active: growth inhibition [1] 67% | growth inhibition [4] 101%
inactive: inhibition [2] 43% | inhibition [3] 1% | outcome [5] | outcome [6] | outcome [7] | outcome [8]

Cc1cc(OCC2CCCO2)c2cc(NC(=O)C(=O)Nc3ccc4nc(C)cc(OCC5CCCO5)c4c3)ccc2n1 (stereo not given)
inactive: growth inhibition [1] 32% | inhibition [2] 7% | inhibition [3] -4% | outcome [5] | outcome [6] | outcome [7] | outcome [8]
active: growth inhibition [4] 96%

CCOc1cc(Cc2cnc(N)nc2N)cc(OCC)c1OCCCCC(=O)OC
inactive: growth inhibition [1] 0% | inhibition [2] -12% | inhibition [3] 0% | outcome [5] | outcome [6] | outcome [7] | outcome [8]
active: growth inhibition [4] 95%

O=C(Cc1ccc([N+](=O)[O-])cc1)N1CCc2cc3nccc(N4CCN5CCC[C@H]5C4)c3cc21
inactive: growth inhibition [1] 7% | inhibition [2] -7% | inhibition [3] -4% | outcome [5] | outcome [6] | outcome [7] | outcome [8]
active: growth inhibition [4] 95%

O=C(Nc1ccc(F)cc1F)NC1CCN(c2ccnc3cc(Cl)ccc23)C1 (stereo not given)
active: growth inhibition [1] 82% | growth inhibition [4] 100%
inactive: inhibition [2] 25% | inhibition [3] 1% | outcome [5] | outcome [6] | outcome [7] | outcome [8]

O=C(CNC(=O)c1ccc(O)cc1)Nc1cccc(-c2cccc(-c3nc4ccc(C(F)(F)F)cc4[nH]3)c2)c1
active: inhibition [2] 63% | growth inhibition [4] 96%
inactive: growth inhibition [1] 28% | inhibition [3] 5% | outcome [5] | outcome [6] | outcome [7] | outcome [8]

O=C(Nc1ccc(Cl)c(Cl)c1)N(Cc1ccccc1Br)C1CCNCC1
inactive: growth inhibition [1] 8% | inhibition [2] 13% | inhibition [3] 7% | outcome [5] | outcome [6] | outcome [7] | outcome [8]
active: growth inhibition [4] 96%

Nc1c2c(nc3ccc(NC(=O)CCCc4ccccc4)cc13)CCCC2
active: inhibition [2] 73% | growth inhibition [4] 101%
inactive: growth inhibition [1] 42% | inhibition [3] -1% | outcome [5] | outcome [6] | outcome [7] | outcome [8]

CC(C)(C)c1ccc(OCCCON2C(N)=NC(N)=NC2(C)C)cc1
inactive: inhibition [3] -4% | outcome [5] | outcome [6] | outcome [7] | outcome [8]
active: growth inhibition [1] 76% | inhibition [2] 77% | growth inhibition [4] 93%

CN(C)CCN(C)Cc1ccc(-c2ccc3c(Nc4ccc(Oc5ccccn5)cc4)ccnc3c2)o1
active: growth inhibition [1] 100% | growth inhibition [4] 100%
inactive: inhibition [2] 16% | inhibition [3] 6% | outcome [5] | outcome [6] | outcome [7] | outcome [8]

CC(=O)Nc1cc(C(=O)Nc2cccc(-c3csc(-c4nc5ccccc5[nH]4)c3)c2)ccc1C
active: growth inhibition [1] 66% | growth inhibition [4] 94%
inactive: inhibition [2] 31% | inhibition [3] 3% | outcome [5] | outcome [6] | outcome [7] | outcome [8]

Cc1ccc(NC(=O)c2ccc(CN3CCCN(Cc4cccc(Cl)c4)CC3)cc2)cc1C
inactive: growth inhibition [1] 18% | inhibition [2] 41% | inhibition [3] 2% | outcome [5] | outcome [6] | outcome [7] | outcome [8]
active: growth inhibition [4] 84%

Clc1ccc(-c2ccc(C=NNc3nc(Nc4ccccc4)nc(Nc4ccccc4)n3)o2)cc1Cl
active: growth inhibition [1] 75% | growth inhibition [4] 97%
inactive: inhibition [2] 1% | inhibition [3] -1% | outcome [5] | outcome [6] | outcome [7] | outcome [8]

CCCCCCc1cc2cc(-c3nc(-c4ccc(OC)cc4)cs3)c(=O)oc2cc1O
inactive: inhibition [2] 45% | inhibition [3] -6% | outcome [5] | outcome [6] | outcome [7] | outcome [8]
active: growth inhibition [1] 93% | growth inhibition [4] 97%

O=C(NCC1CCN(CC2CCCCC2)C1)c1cc(-c2cccc(C(F)(F)F)c2)cs1 (stereo not given)
inactive: growth inhibition [1] 21% | inhibition [2] 47% | inhibition [3] -3% | outcome [5] | outcome [6] | outcome [7] | outcome [8]
active: growth inhibition [4] 96%

O=C(Nc1ccc(F)cc1)NC1CCN(c2ccnc3cc(Cl)ccc23)CC1
active: growth inhibition [1] 57% | growth inhibition [4] 97%
inactive: inhibition [2] 10% | inhibition [3] 0% | outcome [5] | outcome [6] | outcome [7] | outcome [8]

CCOC(=O)c1ccc(-c2cnc(N)c(-c3nc4c(C)cccc4[nH]3)c2)cc1
inactive: inhibition [2] 43% | inhibition [3] -4% | outcome [5] | outcome [6] | outcome [7] | outcome [8]
active: growth inhibition [1] 79% | growth inhibition [4] 102%

c1ccc(COc2ccccc2COc2ccccc2-c2ccc3cccnc3n2)cc1
active: growth inhibition [1] 95% | growth inhibition [4] 87%
inactive: inhibition [2] -6% | inhibition [3] 5% | outcome [5] | outcome [6] | outcome [7] | outcome [8]

CC(C)[C@H](NC(=O)c1ccc(O)c(-c2ccc(Cl)c(Cl)c2)c1)C(=O)NCCN1CCCCC1
inactive: inhibition [2] -6% | inhibition [3] -4% | outcome [5] | outcome [6] | outcome [7] | outcome [8]
active: growth inhibition [1] 98% | growth inhibition [4] 99%

C(=NNc1cc(-c2ccccc2)nc2ccccc12)c1cccnc1
inactive: growth inhibition [1] 13% | inhibition [2] 23% | inhibition [3] -1% | outcome [5] | outcome [6] | outcome [7] | outcome [8]
active: growth inhibition [4] 87%

CC(C)CN1C(=O)c2ccccc2C(C(=O)Nc2cccc(C#N)c2)C1c1cccs1 (stereo not given)
active: growth inhibition [1] 100% | growth inhibition [4] 101%
inactive: inhibition [2] 11% | inhibition [3] -4% | outcome [5] | outcome [6] | outcome [7] | outcome [8]

CCc1cccc(-n2nc(OCC(=O)NC3CCCC3)c3cccnc32)c1
active: growth inhibition [4] 94%
inactive: growth inhibition [1] 13% | inhibition [2] 2% | inhibition [3] -4% | outcome [5] | outcome [6] | outcome [7] | outcome [8]

COc1ccc2nccc([C@@H](O)CN3CCC(NC(=O)c4cc5c(Cl)cc(Cl)cc5[nH]4)CC3)c2c1
inactive: inhibition [2] 22% | inhibition [3] -3% | outcome [5] | outcome [6] | outcome [7] | outcome [8]
active: growth inhibition [1] 98% | growth inhibition [4] 100%

CC[C@H](C)CNCc1ccc(OCc2cccc(COc3ccc(CNC[C@@H](C)CC)cc3I)c2)c(I)c1
inactive: inhibition [3] 7% | outcome [5] | outcome [6] | outcome [7] | outcome [8]
active: growth inhibition [1] 60% | inhibition [2] 99% | growth inhibition [4] 99%

CN1CCCc2ccc(NC(=O)c3cc(-c4ccc(Cl)cc4)cs3)cc2C1
inactive: growth inhibition [1] 40% | inhibition [2] 35% | inhibition [3] -2% | outcome [5] | outcome [6] | outcome [7] | outcome [8]
active: growth inhibition [4] 94%

Cc1cccc2[nH]c(-c3ccc(-c4cccc(CN5CCN(c6ccncc6)CC5)c4)cc3)nc12
inactive: inhibition [3] 7% | outcome [5] | outcome [6] | outcome [7] | outcome [8]
active: growth inhibition [1] 99% | inhibition [2] 50% | growth inhibition [4] 101%

CCc1ccc(-n2c(=O)c3cccnc3n2CC(=O)NC2CCCC2)cc1
active: growth inhibition [4] 98%
inactive: growth inhibition [1] 27% | inhibition [2] -1% | inhibition [3] -7% | outcome [5] | outcome [6] | outcome [7] | outcome [8]

O=C(CCc1ccccc1)N[C@H](Cc1c[nH]c2ccccc12)C(=O)N1CCC(NCc2ccc3c(c2)Cc2ccccc2-3)CC1
active: inhibition [2] 53% | growth inhibition [4] 92%
inactive: growth inhibition [1] 8% | inhibition [3] -6% | outcome [5] | outcome [6] | outcome [7] | outcome [8]
